In all, about 81,000 sequences were measured (“one-hybrid fitness for binding parS DNA”: median about -0.17, highest 2% from about 0.51 on). For the sample, the highest values were picked, then their nearest neighbours and some sequences at random.
B1: Caulobacter ParB omega fusion; a variant is named by its letters at X, in order, B8GW30 (parent)
chain: MESVVVGEPGMSEGRRGLGRGLSALLGEVDAAPAQAPGEQLGGSREAPIEILQRNPDQPRRTFREEDLEDLSNSIREKGVLQPILVRPSPDTAGEYQIVAGERAWRAAQRAGLKTVPIMVRELDDLAVLEIGIIENVQRADLNVLEEALSYKVLMEKFERTQENIAQTIGKSXSHVANXMRLLXLPDEVQSYLVSGELTAXHARAIAAAADPVALAKQIIEGGLSVRETEALARKAPNLSAGKSKGGRPPRVKDTDTQALESDLSSVLGLDVSIDHRGSTGTLTITYATLEQLDDLCNRLTRGI

Variants of: B1
Assay: one-hybrid fitness for binding parS DNA (scaled: cognate 1, non-cognate 0); higher = stronger binding
Conditions: with parS DNA site
Procedure, shortened: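 Selection: bacterial one-hybrid in E. coli USO, HIS3 reporter with the site 19 bp from the promoter, 48 hours at 37°C on M9-minus-histidine plus 0.1 mM IPTG and 5 mM 3-AT. Libraries were Caulobacter ParB with four randomised specificity codons, sequenced on Illumina before and after selection. Fitness is the rescaled log change in variant-to-wild-type read ratio, anchored to the cognate and non-cognate sites.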

Variant	one-hybrid fitness for binding parS DNA
RAKS	0.874
TSEV	≤ 0.2
RRHL	≤ 0.2
PNHC	≤ 0.2
NLGV	≤ 0.2
RAVR	≤ 0.2
RAKK	≤ 0.2
RAKG	0.937
RAVF	≤ 0.2
RAKQ	≤ 0.2
RAVG	0.923
QLEL	≤ 0.2
FTDC	≤ 0.2
NTWT	≤ 0.2
RQNS	0.921
RQNH	0.329
RQDP	≤ 0.2
RQNP	≤ 0.2
RQDN	0.431
RQDS	0.977
PMTF	≤ 0.2
IRPV	≤ 0.2
RSLM	0.32
WKDS	≤ 0.2
RPKC	≤ 0.2
RSKP	≤ 0.2

Variant	one-hybrid fitness for binding parS DNA
RSKN	0.443
RCKC	0.816
RSKC	0.943
RDKC	0.282
IDNS	≤ 0.2
QCDG	≤ 0.2
PPSE	≤ 0.2
KIGR	≤ 0.2
ANCC	≤ 0.2
HRKN	≤ 0.2
RNKS	0.936
RNVD	≤ 0.2
RNVS	0.674
RNKN	0.354
RNKY	0.543
RNVY	≤ 0.2
RNKH	0.219
RNVP	≤ 0.2
RNYY	0.297
QADL	≤ 0.2
QIAH	≤ 0.2
YERV	≤ 0.2
YMQL	≤ 0.2
NLRR	≤ 0.2
QKLQ	≤ 0.2
RIFG	0.978

Variant	one-hybrid fitness for binding parS DNA
RIFK	0.283
RIAP	≤ 0.2
RIAH	0.279
RIFY	0.462
RIAG	0.997
YDMG	≤ 0.2
WYYF	≤ 0.2
GTPA	≤ 0.2
PTAE	≤ 0.2
RYPG	0.545
RYPH	≤ 0.2
RYPN	≤ 0.2
RYIN	0.269
RYIG	0.793
RYIK	≤ 0.2
PRFW	≤ 0.2
CGQS	≤ 0.2
HFIF	≤ 0.2
GKTS	≤ 0.2
RLSD	≤ 0.2
RLHH	0.204
RLNS	0.932
RLSN	0.455
RLRH	0.223
RLRP	≤ 0.2
RLNH	0.252

Variant	one-hybrid fitness for binding parS DNA
RLRS	0.875
RLSS	0.991
RLHS	0.96
RLND	≤ 0.2
RLHP	≤ 0.2
QPVT	≤ 0.2
TWLF	≤ 0.2
MFNG	≤ 0.2
MAAA	≤ 0.2
NWPE	≤ 0.2
TFVS	≤ 0.2
VVQN	≤ 0.2
YPYG	≤ 0.2
IVTG	≤ 0.2
LDGI	≤ 0.2
ACHY	≤ 0.2
RLYS	1.04
RLWD	≤ 0.2
RLYN	0.487
RLWS	1.03
RLGD	≤ 0.2
RLWN	0.443
RLLH	0.248
RLGP	≤ 0.2
RLYD	≤ 0.2
RLGS	0.981

Variant	one-hybrid fitness for binding parS DNA
RLLN	0.44
RLLS	1.05
YVWS	≤ 0.2
YNKG	≤ 0.2
RRYE	≤ 0.2
YFLW	≤ 0.2
GWSG	≤ 0.2
SAAF	≤ 0.2
VKNG	≤ 0.2
AELV	≤ 0.2
GLPW	≤ 0.2
PMAN	≤ 0.2
YMPP	≤ 0.2
KVPK	≤ 0.2
RLDH	≤ 0.2
RLDN	0.416
RLDS	1.01
QGEI	≤ 0.2
TFSF	≤ 0.2
YFFS	≤ 0.2
RGWS	0.573
RGGN	≤ 0.2
RGCS	0.595
RGCQ	≤ 0.2
RGCD	≤ 0.2
RGCT	0.51

Variant	one-hybrid fitness for binding parS DNA
RGWD	≤ 0.2
RGGP	≤ 0.2
RGGS	0.733
RGWN	≤ 0.2
RGCN	≤ 0.2
SEDR	≤ 0.2
YADT	≤ 0.2
KCCV	≤ 0.2
VDHL	≤ 0.2
DLCC	≤ 0.2
SLAM	≤ 0.2
NYMG	≤ 0.2
RGIH	≤ 0.2
RGQT	0.58
RGSS	0.849
RGIS	0.524
RGHF	≤ 0.2
RGSN	0.218
RGSD	≤ 0.2
RGHT	0.519
RGIN	≤ 0.2
TPNI	≤ 0.2
SATH	≤ 0.2

From a collection of fitness landscapes (doi:10.1016/j.celrep.2020.107928)
